According to PubChem BioAssay (EPA / NIEHS):
The source made the active and inactive calls. The calls were made as follows: active = hit-call score of the fitted dose curve at least 0.9, where 1 is the maximum; inactive = score below 0.9.

Experiment: APR_HepG2_MicrotubuleCSK_24hr: Apredica 24-hour HepG2 Assay for Microtubule CSK Stabilty (AID 2282909)
Settings: HepG2 microtubule cytoskeleton imaging, actives raise or lower the signal
How it was run: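 Human liver HepG2, 24 h dosing, 0.39–200 uM ×10 conc, dup, 0.5% DMSO. 3.7% formaldehyde fix, 0.5% Triton perm, anti-alpha-tubulin (1:200)/Cy5 secondary + Hoechst. HCS imaging, 6 fields/well; gain/loss fit vs DMSO.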
In the case of `c1ccc2c(c1)oc1ccccc12`, the outcome is reported as “inactive”. For `CCCSC(=O)N(CCC)CCC`, the outcome was “inactive”. In the case of `CCCCCCCCn1sccc1=O`, the AC50 is reported as 79.4 µM (active). In the case of `O=C(O)C1C2CCC(O2)C1C(=O)O` (stereo unspecified), the outcome is reported as “inactive”. With `Oc1ccc2ccc3cccc4ccc1c2c34` the outcome was “inactive”.

Experiment: APR_HepG2_MitoticArrest_24hr: Apredica 24-hour HepG2 Assay for Mitotic Arrest (AID 2282910)
Settings: high-content imaging, actives raise or lower the signal
How it was run: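 HepG2 human liver cells were exposed to compounds at 0.39–200 uM (10 concentrations, duplicate) in 0.5% v/v DMSO for 24 hr, then fixed and immunostained for phospho-histone H3 with Hoechst 33342. Mitotic arrest came from HCS fluorescent imaging, fitted bidirectionally against DMSO.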
For `O=[N+]([O-])c1ccc(Oc2ccc(Cl)cc2Cl)cc1`, the outcome was “inactive”. With `Cn1cc(-c2ccccc2)c(=O)c(-c2cccc(C(F)(F)F)c2)c1` the outcome was “inactive”. With `CN(C)c1ccccc1` the outcome was “inactive”. In the case of `Oc1ccccc1Cl`, the outcome is reported as “inactive”. With `C=CCc1ccc2c(c1)OCO2` the outcome was “inactive”. In the case of `CCCCCCCCCCCCCN1CC(C)OC(C)C1` (stereo unspecified), the AC50 is reported as 97.6 µM (active). For `Nc1cc(Cl)cc(C(=O)O)c1Cl`, the outcome was “inactive”. In the case of `Nc1ccc(Cl)cc1N`, the outcome is reported as “inactive”. With `CC(C)N(Cc1ccccc1)C(=O)C(C)(C)C` the outcome was “inactive”. With `ClCCOCCCl` the outcome was “inactive”. With `CO[C@@H]1[C@H](OC(=O)NC(=O)CCl)CC[C@]2(CO2)[C@H]1[C@@]1(C)O[C@@H]1CC=C(C)C` the outcome was “inactive”. For `CCOc1cccc(C2(N3CCN(c4ccccc4)CC3)CCC(C)CC2)c1` (stereo unspecified), the outcome was “inactive”. In the case of `CCC12COCN1COC2`, the AC50 is reported as 93.6 µM (active). With `CS(=O)(=O)NC(=O)c1cc(Oc2ccc(C(F)(F)F)cc2Cl)ccc1[N+](=O)[O-]` the outcome was “inactive”. With `ClC1=C(Cl)C2(Cl)C3C(Cl)C=CC3C1(Cl)C2(Cl)Cl` (stereo unspecified) the AC50 was 76.8 µM (active). In the case of `Cc1ccc([N+](=O)[O-])cc1`, the outcome is reported as “inactive”. With `O=C(N[C@H](c1ccccc1)[C@@H]1CN2CCC1CC2)c1c(Cl)ccc(C(F)(F)F)c1Cl` the AC50 was 78.7 µM (active). For `CCCCOC(=O)c1ccccc1C(=O)OCc1ccccc1`, the outcome was “inactive”. For `O=C1CCCO1`, the outcome was “inactive”. In the case of `c1ccc(N=Nc2ccccc2)cc1`, the outcome is reported as “inactive”. In the case of `CN(C)[C@@H]1C(=O)C(C(N)=O)=C(O)[C@@]2(O)C(=O)C3=C(O)c4c(O)cccc4[C@@](C)(O)[C@H]3C[C@@H]12`, the outcome is reported as “inactive”. In the case of `CCC(C)c1ccc(O)cc1` (stereo unspecified), the outcome is reported as “inactive”. For `c1ccc2c(c1)oc1ccccc12`, the outcome was “inactive”. In the case of `CCCSC(=O)N(CCC)CCC`, the outcome is reported as “inactive”. For `CCCCCCCCn1sccc1=O`, the AC50 was 7.54 µM (active). With `O=C(O)C1C2CCC(O2)C1C(=O)O` (stereo unspecified) the AC50 was 26.6 µM (active). With `Oc1ccc2ccc3cccc4ccc1c2c34` the AC50 was 82.2 µM (active).

Experiment: APR_HepG2_MitoMembPot_24hr: Apredica 24-hour HepG2 Assay for Mitochondrial Membrane Potential (AID 2282911)
Settings: imaging, actives raise or lower the signal
How it was run: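 HepG2 human liver cells were exposed 24 hr to compounds at 0.39–200 uM (final DMSO 0.5% v/v) in duplicate. MitoTracker Red CMXRos (250 nM, 30 min) was loaded before formaldehyde fixation; fluorescence was imaged by ArrayScan HCS and fitted bidirectionally versus DMSO.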
In the case of `O=[N+]([O-])c1ccc(Oc2ccc(Cl)cc2Cl)cc1`, the outcome is reported as “inactive”. With `Cn1cc(-c2ccccc2)c(=O)c(-c2cccc(C(F)(F)F)c2)c1` the outcome was “inactive”. For `CN(C)c1ccccc1`, the outcome was “inactive”. With `Oc1ccccc1Cl` the outcome was “inactive”. With `C=CCc1ccc2c(c1)OCO2` the AC50 was 0.0311 µM (active). For `CCCCCCCCCCCCCN1CC(C)OC(C)C1` (stereo unspecified), the outcome was “inactive”. With `Nc1cc(Cl)cc(C(=O)O)c1Cl` the outcome was “inactive”. With `Nc1ccc(Cl)cc1N` the outcome was “inactive”. For `CC(C)N(Cc1ccccc1)C(=O)C(C)(C)C`, the outcome was “inactive”. For `ClCCOCCCl`, the outcome was “inactive”. In the case of `CO[C@@H]1[C@H](OC(=O)NC(=O)CCl)CC[C@]2(CO2)[C@H]1[C@@]1(C)O[C@@H]1CC=C(C)C`, the outcome is reported as “inactive”. With `CCOc1cccc(C2(N3CCN(c4ccccc4)CC3)CCC(C)CC2)c1` (stereo unspecified) the outcome was “inactive”. With `CCC12COCN1COC2` the outcome was “inactive”. In the case of `CS(=O)(=O)NC(=O)c1cc(Oc2ccc(C(F)(F)F)cc2Cl)ccc1[N+](=O)[O-]`, the outcome is reported as “inactive”. In the case of `ClC1=C(Cl)C2(Cl)C3C(Cl)C=CC3C1(Cl)C2(Cl)Cl` (stereo unspecified), the outcome is reported as “inactive”. For `Cc1ccc([N+](=O)[O-])cc1`, the outcome was “inactive”. For `O=C(N[C@H](c1ccccc1)[C@@H]1CN2CCC1CC2)c1c(Cl)ccc(C(F)(F)F)c1Cl`, the outcome was “inactive”. In the case of `CCCCOC(=O)c1ccccc1C(=O)OCc1ccccc1`, the outcome is reported as “inactive”. For `O=C1CCCO1`, the outcome was “inactive”. With `c1ccc(N=Nc2ccccc2)cc1` the outcome was “inactive”. For `CN(C)[C@@H]1C(=O)C(C(N)=O)=C(O)[C@@]2(O)C(=O)C3=C(O)c4c(O)cccc4[C@@](C)(O)[C@H]3C[C@@H]12`, the outcome was “inactive”. In the case of `CCC(C)c1ccc(O)cc1` (stereo unspecified), the outcome is reported as “inactive”. In the case of `c1ccc2c(c1)oc1ccccc12`, the outcome is reported as “inactive”. In the case of `CCCSC(=O)N(CCC)CCC`, the outcome is reported as “inactive”. With `CCCCCCCCn1sccc1=O` the AC50 was 53.4 µM (active). For `O=C(O)C1C2CCC(O2)C1C(=O)O` (stereo unspecified), the outcome was “inactive”. For `Oc1ccc2ccc3cccc4ccc1c2c34`, the AC50 was 30.6 µM (active).

Experiment: APR_HepG2_MitoMass_24hr: Apredica 24-hour HepG2 Assay for Mitochondrial Mass (AID 2282912)
Settings: high-content imaging, actives raise or lower the signal
How it was run: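 Mitochondrial mass is read as MitoTracker Red fluorescence intensity from automated imaging, with bidirectional curve fitting relative to DMSO. HepG2 cells received compound (0.39–200 uM, 0.5% DMSO final) for 24 hr and were dye-loaded (250 nM, 30 min) before formaldehyde fixation.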
For `O=[N+]([O-])c1ccc(Oc2ccc(Cl)cc2Cl)cc1`, the outcome was “inactive”. For `Cn1cc(-c2ccccc2)c(=O)c(-c2cccc(C(F)(F)F)c2)c1`, the outcome was “inactive”. In the case of `CN(C)c1ccccc1`, the outcome is reported as “inactive”. With `Oc1ccccc1Cl` the outcome was “inactive”. In the case of `C=CCc1ccc2c(c1)OCO2`, the outcome is reported as “inactive”. For `CCCCCCCCCCCCCN1CC(C)OC(C)C1` (stereo unspecified), the AC50 was 189 µM (active). For `Nc1cc(Cl)cc(C(=O)O)c1Cl`, the outcome was “inactive”. In the case of `Nc1ccc(Cl)cc1N`, the outcome is reported as “inactive”. In the case of `CC(C)N(Cc1ccccc1)C(=O)C(C)(C)C`, the outcome is reported as “inactive”. For `ClCCOCCCl`, the outcome was “inactive”. For `CO[C@@H]1[C@H](OC(=O)NC(=O)CCl)CC[C@]2(CO2)[C@H]1[C@@]1(C)O[C@@H]1CC=C(C)C`, the outcome was “inactive”. With `CCOc1cccc(C2(N3CCN(c4ccccc4)CC3)CCC(C)CC2)c1` (stereo unspecified) the outcome was “inactive”. For `CCC12COCN1COC2`, the outcome was “inactive”. With `CS(=O)(=O)NC(=O)c1cc(Oc2ccc(C(F)(F)F)cc2Cl)ccc1[N+](=O)[O-]` the outcome was “inactive”. With `ClC1=C(Cl)C2(Cl)C3C(Cl)C=CC3C1(Cl)C2(Cl)Cl` (stereo unspecified) the AC50 was 55 µM (active). With `Cc1ccc([N+](=O)[O-])cc1` the outcome was “inactive”. With `O=C(N[C@H](c1ccccc1)[C@@H]1CN2CCC1CC2)c1c(Cl)ccc(C(F)(F)F)c1Cl` the outcome was “inactive”. With `CCCCOC(=O)c1ccccc1C(=O)OCc1ccccc1` the outcome was “inactive”. In the case of `O=C1CCCO1`, the outcome is reported as “inactive”. In the case of `c1ccc(N=Nc2ccccc2)cc1`, the outcome is reported as “inactive”. In the case of `CN(C)[C@@H]1C(=O)C(C(N)=O)=C(O)[C@@]2(O)C(=O)C3=C(O)c4c(O)cccc4[C@@](C)(O)[C@H]3C[C@@H]12`, the outcome is reported as “inactive”. In the case of `CCC(C)c1ccc(O)cc1` (stereo unspecified), the outcome is reported as “inactive”. With `c1ccc2c(c1)oc1ccccc12` the outcome was “inactive”. For `CCCSC(=O)N(CCC)CCC`, the outcome was “inactive”. With `CCCCCCCCn1sccc1=O` the outcome was “inactive”. In the case of `O=C(O)C1C2CCC(O2)C1C(=O)O` (stereo unspecified), the AC50 is reported as 41.4 µM (active). For `Oc1ccc2ccc3cccc4ccc1c2c34`, the AC50 was 31.9 µM (active).
